Rows were chosen to be rich in hits. Some 18% of all compounds tested hit in one or more screens of this group.
TDP1 cell noCPT = qHTS for Inhibitors of human tyrosyl-DNA phosphodiesterase 1 (TDP1): qHTS in cells in absence of CPT. AID 686978, 2013. 420,000 tested, 15% active. Potency, µM (titrated, usually from 46.2 µM), for the others: at the highest dose activity change, negative = growth inhibition, usual class: inhibitors. DT40 Tdp1-/- hTDP1 cells, no CPT, ATP luminescence, 48 h; also: potency is read from the fitted curve at half-maximal effect; nearly all actives have a fitted effect of over 55% in size
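Chicken DT40 Tdp1-/- cells complemented with human TDP1, screened without camptothecin (DMSO vehicle only), 400 cells/well. Compounds pin-transferred, cells incubated at 37 °C for at least 48 hr. Growth read as ATP-dependent luminescence (CellTiter-Glo, 30 min at RT).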
CtBP-E1A blk = qHTS Assay for Inhibitors of the CtBP/E1A Interaction | CtBP / adenovirus E1A interaction (AlphaScreen) | activity change, % (test concentration not listed) | AID 651724, 2012 | 340,000 tested, 0.49% active | AlphaScreen GST-E1A/His-CtBP binding, 1536-well; active compounds read low; in the data active = activity change below about -65%; inconclusive = mostly about -30% to -63%
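Homogeneous bead-based format: GST-tagged E1A captured on glutathione donor beads, His-tagged CtBP on nickel acceptor beads; compounds precede bead addition by 2 h at 37 °C.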
TDP1 inh = qHTS Assay for Inhibitors of Tyrosyl-DNA Phosphodiesterase (TDP1); Tyrosyl-DNA phosphodiesterase 1 (Homo sapiens), Q9NUW8; recombinant TDP1, AlphaScreen DNA substrate cleavage; Potency, µM (top dose mostly 130 µM), for inactives: at the top dose activity change, negative = inhibition, hits mostly inhibitors; 350,000 tested, 0.28% active; also: potency is read from the fitted curve at half-maximal effect; nearly all actives have a fitted effect of over 40% in size
Target sequence (Q9NUW8 whole entry, looked up): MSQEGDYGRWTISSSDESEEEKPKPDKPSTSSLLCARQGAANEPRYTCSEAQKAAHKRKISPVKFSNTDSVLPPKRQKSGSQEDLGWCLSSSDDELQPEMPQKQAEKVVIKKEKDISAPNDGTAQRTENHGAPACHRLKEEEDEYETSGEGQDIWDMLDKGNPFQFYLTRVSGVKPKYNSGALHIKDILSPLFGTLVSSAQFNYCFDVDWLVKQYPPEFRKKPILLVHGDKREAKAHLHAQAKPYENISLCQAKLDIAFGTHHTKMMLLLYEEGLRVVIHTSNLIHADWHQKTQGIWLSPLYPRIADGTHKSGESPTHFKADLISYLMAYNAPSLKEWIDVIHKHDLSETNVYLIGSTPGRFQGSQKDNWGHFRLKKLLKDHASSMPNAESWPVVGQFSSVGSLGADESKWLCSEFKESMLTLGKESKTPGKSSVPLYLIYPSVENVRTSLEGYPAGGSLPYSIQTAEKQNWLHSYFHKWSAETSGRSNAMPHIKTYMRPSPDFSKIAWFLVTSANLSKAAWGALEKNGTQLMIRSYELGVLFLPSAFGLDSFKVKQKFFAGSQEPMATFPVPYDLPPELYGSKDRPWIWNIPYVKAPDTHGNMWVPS
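Steps: enzyme plus compound, 15 min RT; add biotin/phosphotyrosine-FITC oligonucleotide (15 nM final), react 5 min; add donor/acceptor beads (10 ug/ml final), 10 min; read AlphaScreen. Tdp1 at 1 nM final.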
DT40 TDP1 CPT = qHTS for Inhibitors of human tyrosyl-DNA phosphodiesterase 1 (TDP1): qHTS in cells in presence of CPT; Potency, µM (titrated, usually from 46.2 µM), inactives show at the highest dose activity change, negative = growth inhibition, actives largely listed as inhibitors; 420,000 tested, 12% active; chicken DT40 Tdp1-/-;hTDP1 cells + 20 nM CPT, ATP luminescence, 48 h; also: potency is read from the fitted curve at half-maximal effect; nearly all actives have a fitted effect of over 55% in size
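Chicken DT40 Tdp1-/- cells complemented with human TDP1, 400 cells/well, exposed to compounds plus 20 nM camptothecin for at least 48 h at 37 C; viability read as ATP content by CellTiter-Glo luminescence.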
Six1-Eya2 blk = qHTS Assay for Inhibitors of the Six1/Eya2 Interaction; AID 651725, 2012; Homeobox protein SIX1 (Homo sapiens) + Protein phosphatase EYA2 (Homo sapiens), …; 360,000 tested, 0.56% active; AlphaScreen GST-Six1/His-Eya2 binding, biochemical; active compounds read low; activity change, % (no concentration beside the values); in the data active = activity change below about -65%; inconclusive = mostly about -30% to -63%
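AlphaScreen luminescence read after one hour at 37 °C in darkness. Pin-transferred compounds met GST-Six1 and His-Eya2 protein (5X stock 250 nM/500 nM) plus glutathione donor and Ni-chelate acceptor beads (5X, 50 ug/mL).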
IL1B secr inh = qHTS for Inhibitors of Inflammasome Signaling: IL-1-beta AlphaLISA Primary Screen. THP-1 LPS/ATP IL-1B secretion, AlphaLISA, 16 h; active compounds read low. activity change, % at 57.5 µM. 360,000 tested, 4.7% active; in the data active = activity change below about -50%; inconclusive = mostly about -30% to -49%
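THP-1 cells pretreated 1 hr with compounds (up to 57.5 uM final), then stimulated with LPS (250 ng/mL final) plus ATP (1.25 mM final); secreted IL-1B measured by AlphaLISA after 16 hr, decreased signal indicating inhibition.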
* = called active by the depositor; i = inactive; ? = inconclusive; . = no result given; [ ] = dose if it differs, or a comment. Unless noted, calls follow the shape of the dose curve; as a rule, active = well fitted curve in the direction sought with a large enough effect; inconclusive = small, poorly fitted or top-dose-only effect, or another doubt; inactive = no such curve, though single readings can be large; an effect the other way counts as inactive or inconclusive. % is scaled to controls: 0 for no effect and ±100 for the full control effect.

SMILES	TDP1 cell noCPT	CtBP-E1A blk	TDP1 inh	DT40 TDP1 CPT	Six1-Eya2 blk	IL1B secr inh
CCn1nc(C)c(CN2CCCCC2C(=O)Nc2ccc(Oc3cccnc3)cc2)c1C (configuration not stated)	16µM*	-4	0%	9.2µM*	8	i
CCN(CC)CCNC(=O)c1c(C)oc2ncn(C)c(=O)c12	-8%	.	1%	-23%	.	.
O=C(C1CCN(S(=O)(=O)c2cccc3nsnc23)CC1)N1CCCc2ccccc21	?	-7	8%	-27%	-6	-52*
CCOC(=O)c1[nH]c(C)c(C(=O)OCC(=O)NC(C)c2ccc(F)cc2)c1C (configuration not stated)	1.2µM*	.	-6%	1.6µM*	5	0
O=C(Nc1cccc(Cl)c1N1CCOCC1)c1cccs1	-22%	-1	-3%	?	-3	-2
COc1ccc(Nc2cc(C(=O)NCCCN(C)C3CCCCC3)c3ccccc3n2)cc1	21µM*	.	9%	15µM*	.	.
CC(=O)c1ccc(-n2c(SCC(=O)c3c[nH]c4ccccc34)nc3ccccc3c2=O)cc1	12µM*	.	-2%	21µM*	1	?
Cc1cccc(OCc2nc3ccccc3n2C)c1	?	.	.	?	0	-6
CN1C(=O)[C@H]2[C@@H](c3ccc(C(F)(F)F)cc3)N[C@]3(CCCN(CC4CCCCC4)C3=O)[C@H]2C1=O	10µM*	-6	.	21µM*	1	-14
N=C1/C(=C/c2ccco2)C(=O)N=C2SC(CC(=O)N3CCCC3)=NN12	24%	-2	20µM*	-18%	-4	-9
Cc1cc(C(=O)COC(=O)c2ccc([N+](=O)[O-])o2)c(C)n1CC1CCCO1 (configuration not stated)	?	-1	5%	23µM*	-8	-14
Cc1ccc(N2CCN(S(=O)(=O)c3nnc(NC(=O)c4ccco4)s3)CC2)cc1	-14%	-5	.	-2%	2	22
O=C(CSc1cn(CC(=O)N2CCCCC2)c2ccccc12)Nc1ccc(C(F)(F)F)cc1	-23%	.	8%	-16%	.	.
O=C(O)c1ccc[n+]([O-])c1	-17%	.	5%	-8%	.	.
CCOc1cccc(C(=O)N(Cc2ccc(N(C)C)cc2)CC2CCCO2)c1 (configuration not stated)	16µM*	.	5%	15µM*	.	.
N#Cc1ccc(CSc2nnc3[nH]c(=O)cc(N)n23)cc1	-11%	-19	-3%	-7%	-9	-3
COc1cc(Cl)ccc1OC1(C)CCN(Cc2c(F)cccc2F)C1 (configuration not stated)	?	3	.	?	-2	9
O=C(Nc1ccccc1)Nc1nnc(SCc2ccc(Cl)cc2)s1	-22%	10	0%	?	6	25
CCOC(=O)C1CCCc2c1[nH]c1c(C(N)=O)cccc21 (configuration not stated)	-19%	-11	-1%	-6%	-7	29
O=[N+]([O-])c1cc(/C=N\Nc2nc(-c3ccccc3)cs2)ccc1O	18µM*	-19	11%	15µM*	-25	-15
O=C(NCc1ccco1)Nc1ccc(Br)cc1	?	-7	3%	-19%	2	-10
CC(C)N(C(=O)CSc1nc2ccccc2n1Cc1ccc(F)cc1)C(C)C	?	-1	2%	23µM*	-2	-62*
CCOc1ccc(-c2c(C(=O)N/N=C/c3sccc3C)nnn2-c2nonc2N)cc1	-3%	-11	0%	-6%	-6	-12
COc1ccccc1N1CCN(C(=O)c2cc3c(=O)n(Cc4cccs4)ccc3nc2C)CC1	?	.	-1%	?	.	.
COc1cc(/C=C/c2cc[n+](C)cc2)ccc1OCC(=O)Nc1ccc(Cl)c(Cl)c1	?	22	.	?	16	-89*
SMILES	TDP1 cell noCPT	CtBP-E1A blk	TDP1 inh	DT40 TDP1 CPT	Six1-Eya2 blk	IL1B secr inh
CCC(C)Oc1cccc(C(=O)Nc2ccccc2N2CCOCC2)c1 (configuration not stated)	18µM*	9	2%	?	2	-6
COC(C[C@H]1O[C@@H]1C(=O)COCc1ccccc1)OC	4.6µM*	.	.	4.1µM*	-4	25
COc1ccc(CCNc2cc(C)nc3c(-c4ccccc4OC)cnn23)cc1OC	18µM*	10	.	?	-7	-4
Cc1ccc(C(=O)N/C(=C\c2ccc(Br)cc2)c2nc(=S)[nH][nH]2)cc1	?	-12	8%	?	-11	-79*
O=C(Cc1cc(=O)oc2cc(O)ccc12)NC(Cc1ccc(Cl)cc1)C(=O)O (configuration not stated)	?	3	.	-42%	-4	-9
CC(C)(C)c1ccc(C2=CC(c3ccccc3F)n3ncnc3N2)cc1 (configuration not stated)	-18%	.	.	-22%	4	-27
CC(C)(C)C(=O)Oc1cccc(Nc2ncnc3ccccc23)c1	-25%	10	1%	?	0	13
O=S(=O)(c1ccc(F)cc1)N1CCC2(CC1)OCCO2	-6%	8	0%	4%	8	-16
COc1ccc(C(=O)NCC(c2ccc(N(C)C)cc2)N2CCCC2)c(OC)c1 (configuration not stated)	13µM*	.	9%	?	.	.
O=C1CN(S(=O)(=O)c2ccc3c(c2)OCCO3)CCN1S(=O)(=O)c1c(F)cccc1F	.	.	0%	.	.	.
CCn1c(SCC(=O)c2ccccc2)nc2c(c1=O)SC(C)C2 (configuration not stated)	?	0	6%	?	-19	0
O=C(/C=C/c1cccc([N+](=O)[O-])c1)N1CCN(c2ccccn2)CC1	-4%	2	4%[56.1 µM]	-6%	0	25
Cc1ccc(C(=O)Nc2ccccc2C(=O)O)cc1S(=O)(=O)NC1CCCCC1	0%	-7	8%	3%	-3	23
Cc1ccccc1C1(CC(=O)N2CCOCC2)CC(=O)N(Cc2cccnc2)C1=O (configuration not stated)	-7%	.	.	16%[9.04 µM]	.	.
C[C@H](CO)N1C[C@H](C)[C@@H](CN(C)S(=O)(=O)c2ccc(Oc3ccccc3)cc2)OCc2cnnn2CCCC1=O	0%	6	.	14%	-1	12
Cc1ccccc1N1C(=O)C2C3C=CC(C2C1=O)N(C)C3=O (configuration not stated)	-2%	14	2%	3%	4	17
COc1cccc(N=Nc2c(N)[nH][nH]c2=O)c1	?	-15	-8%	-12%	-16	-8
O=C(Nc1cccc2c1CCCC2)c1cc(C2CCCCN2C(=O)CCCc2ccccc2)on1 (configuration not stated)	?	-9	.	16µM*	-7	0
CCN(CC)c1ccc(CNc2nc3ccccc3n2CC)cc1	?	-10	.	?	18	-28
CCc1nc2ccc(C(=O)NCc3ccc(OC)cc3)cn2c1N(C)Cc1ccc(OC)cc1	21µM*	-4	.	?	-10	-11
